Assay results reported in PubChem BioAssay (NCATS).
Records with an inconclusive call do not appear. Active and inactive are the calls of the source. Calls follow the shape of the dose curve; as a rule, active = well fitted inhibition curve with a large enough effect; inconclusive = small, poorly fitted or top-dose-only effect; inactive = no such curve, though single readings can be large or run the other way.

Molecular target: Cytochrome P450 3A7 (Homo sapiens) (UniProt P24462)
Assay: Cytochrome P450 family 3 subfamily A member 7 (CYP3A7) small molecule antagonists: luciferase biochemical qHTS assay (AID 1963596); also: nearly all actives have a fitted effect of over 40% in size
Conditions: P450-Glo CYP3A7 enzyme luminescence, 1 h; series mostly up to 57.4 µM; activity change, negative = inhibition: at the top concentration
Excerpt: National Center for Advancing Translational Sciences [NCATS] Assay Overview: Cytochrome P450 (CYP) enzymes are membrane-bound hemeproteins that play a key role in metabolism of drugs and xenobiotics. The CYP3A subfamily is the most abundant, representing 30% of the total adult hepatic CYP content, whereas CYP3A7 is found predominantly in human fetal liver and accounts up to 50% of the total fetal hepatic CYP content. Testing the effect of chemicals on CYP isozymes is useful to minimize the adverse drug reactions and toxicities in the drug development process. Chemicals were tested for their effect on CYP enzyme activities by using P450-Glo (TM) screening systems (Promega Corporation, Madison, WI). These systems provide a luminescent method containing proluciferin substrates and are converted to luciferin products by CYP isozymes. The luciferin products formed are detected with a luciferin detection reagent, and the amount of light produced is proportional to CYP activity. P450-Glo (TM) CYP3A7 screening system (Catalog. No. V8812) was used to detect the compounds that interfere with CYP3A7 activity. The positive control compound used for CYP3A7 assay is ketoconazole (Sigma-Aldrich, St. Louis, MO).
Assay Protocol Summary: Two ul of enzyme-substrate mix was dispensed into medium binding white/solid 1536-well plates (Greiner Bio-One North America Inc., Monroe, NC) using a Flying Reagent Dispenser (FRD, Aurora Discovery, San Diego, CA). Compounds dissolved in DMSO, and positive control (ketoconazole) were transferred to the assay plates at 23 nl using a Pintool station (Wako, San Diego, CA). The assay plates were incubated at room temperature for 10 min. Then 2 ul of NADPH regeneration solution was added to each well of the assay plates using an FRD and incubated at room temperature for 1 h. The reaction was stopped by adding 4 ul of detection reagent using an FRD and after 20 min incubation at room temperature the luminescence signal was measured using a ViewLux plate reader (Perkin Elmer, Shelton, CT). Data were expressed as relative luminescence units.
% is scaled to controls: 0 for no effect and ±100 for the full control effect; potency is read from the fitted curve at half-maximal effect.

Cytochrome P450 3A7 (Homo sapiens), sequence (P24462 whole entry, looked up): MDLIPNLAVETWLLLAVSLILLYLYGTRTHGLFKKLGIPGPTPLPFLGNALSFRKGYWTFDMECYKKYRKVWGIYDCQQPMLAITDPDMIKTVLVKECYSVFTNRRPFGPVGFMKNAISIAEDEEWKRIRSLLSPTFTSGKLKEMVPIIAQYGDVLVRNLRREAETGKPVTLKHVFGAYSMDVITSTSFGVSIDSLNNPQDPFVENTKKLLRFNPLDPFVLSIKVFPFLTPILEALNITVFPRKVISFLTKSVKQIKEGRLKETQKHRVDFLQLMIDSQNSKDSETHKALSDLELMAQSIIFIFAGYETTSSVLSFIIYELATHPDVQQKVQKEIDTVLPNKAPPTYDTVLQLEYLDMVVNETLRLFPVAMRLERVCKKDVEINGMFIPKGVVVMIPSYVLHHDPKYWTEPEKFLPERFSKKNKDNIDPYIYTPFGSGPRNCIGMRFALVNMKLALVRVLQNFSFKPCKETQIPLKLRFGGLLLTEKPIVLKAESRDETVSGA

| Compound | activity change, negative = inhibition | Potency |
| --- | --- | --- |
| CC(=O)C1CCOC1=O (stereo not given) | -20% (inactive) | – |
| CCCCNCC(O)c1ccc(O)cc1 (stereo not given) | 2.31% (inactive) | – |
| N#Cc1cn([C@@H]2O[C@H](CO)[C@H](O)[C@@H]2O)c2ncnc(N)c12 | -12.3% (inactive) | – |
| CNC(C)[C@@H](O)c1ccc(O)cc1 (stereo not given in full) | -1.25% (inactive) | – |
| COC(=O)[C@@H](N)CCCN/C(N)=N/[N+](=O)[O-] | 3.11% (inactive) | – |
| CCN(CC)N(O)N=O | -0.176% (inactive) | – |
| CCNc1nc(Cl)nc(NCC)n1 | -22.5% (inactive) | – |
| COC(=O)C(Cl)C(=O)OC | 27.7% (inactive) | – |
| CCCC[N+]1(C)[C@@H]2CC(OC(=O)[C@H](CO)c3ccccc3)C[C@H]1[C@@H]1O[C@@H]12 (stereo not given in full) | -4.75% (inactive) | – |
| NCC(CC(=O)O)c1ccc(Cl)cc1 (stereo not given) | -9.7% [at 0.91 µM] (inactive) | – |
| CC(CC(C(N)=O)(c1ccccc1)c1ccccc1)N(C)C (stereo not given) | -1.42% (inactive) | – |
| CC(C)(C)NCC(O)c1ccccc1Cl (stereo not given) | -2.56% (inactive) | – |
| CN[C@@H](C)[C@H](O)c1ccccc1 | 13.6% (inactive) | – |
| O=[N+]([O-])c1c(Cl)c(Cl)cc(Cl)c1Cl | -1.95% [at 115 µM] (inactive) | – |
| C[C@H]1[C@@H]2Cc3ccc(O)cc3[C@@]1(C)CCN2C | -33.2% [at 288 µM] (inactive) | – |
| CC(=O)[O][Hg][c]1ccccc1 | – | 977 nM (active) |
| CC(=O)OC1C[C@H](O[C@@H]2C(O)C[C@H](O[C@@H]3C(O)C[C@@H](OC4CC[C@]5(C)C(CCC6C5CC(O)[C@@]5(C)C(C7=CC(=O)OC7)CC[C@@]65O)C4)OC3C)OC2C)O[C@H](C)[C@H]1O[C@H]1OC(CO)C(O)C(O)C1O (stereo not given in full) | -5.82% (inactive) | – |
| O=c1n(Cl)c(=O)n(Cl)c(=O)n1Cl | 6.38% (inactive) | – |
| CC(C)(N)Cc1ccccc1 | -9.67% (inactive) | – |
| CC(C)(C)NC[C@H](O)c1ccc(O)cc1Cl | -10.8% (inactive) | – |

| Compound | activity change, negative = inhibition | Potency |
| --- | --- | --- |
| CC[N+]1(CCOC(=O)C(O)(c2ccccc2)c2ccccc2)CCCCC1 | -27.8% (inactive) | – |
| CCC1(c2ccccc2)CCC(=O)NC1=O (stereo not given) | 40.5% (inactive) | – |
| CC1=C(C(=O)O)N2C(=O)[C@@H](N)[C@H]2SC1 | -14.2% [at 23.9 µM] (inactive) | – |
| O=C(O)Cc1ccccc1 | 6.22% (inactive) | – |
| Oc1ccc2c3c1O[C@H]1[C@@H](O)C=C[C@H]4[C@@H](C2)NCC[C@@]341 | -19.6% [at 115 µM] (inactive) | – |
| O=C(N[C@H]1N=C(c2ccccc2F)c2cccc3c2N(CC3)C1=O)c1cc2ccccc2[nH]1 | 1.42% (inactive) | – |
| O=C(N[C@@H]1N=C(c2ccccc2F)c2cccc3c2N(CC3)C1=O)c1cc2ccccc2[nH]1 | -18.9% (inactive) | – |
| CN(C)CCc1ccc(O)cc1 | -5.78% (inactive) | – |
| CN(C)CCc1c[nH]c2ccc(CN3CCN(C)S3(=O)=O)cc12 | -17.9% (inactive) | – |
| CCN(C(C)=O)c1cccc(-c2ccnc3c(C#N)cnn23)c1 | 27.4% (inactive) | – |
| C[C@H]1C(=O)O[C@@H]2CCN3CC=C(COC(=O)[C@](C)(O)[C@]1(C)O)[C@H]23 | -23.6% (inactive) | – |
| c1cc2c(c(N3CCNCC3)c1)OCCO2 | -5.6% (inactive) | – |
| CCCN1CCC[C@@H]2Cc3[nH]ncc3C[C@H]21 | -1.14% (inactive) | – |
| O=C(N1CCCCC1Cc1ccccc1)n1cc(-c2ccc(-c3ccccc3)cc2)nn1 (stereo not given) | -20.3% (inactive) | – |
| CC(C)N(CCC(C(N)=O)(c1ccccc1)c1ccccn1)C(C)C (stereo not given) | -25.4% (inactive) | – |
| COc1ccc(C(CN(C)C)C2(O)CCCCC2)cc1 (stereo not given) | 8.16% (inactive) | – |
| CC(C)[C@@H](CN1CC[C@@](C)(c2cccc(O)c2)[C@@H](C)C1)NC(=O)[C@H]1Cc2ccc(O)cc2CN1 | -23.9% (inactive) | – |
| CCN1CCN(C(c2ccc(Cl)cc2)c2ccc(Cl)cc2)CC1 | 4.84% (inactive) | – |
| CC(C)(N)Cc1ccc(Cl)cc1 | -16.9% (inactive) | – |
| CCCCn1cc(C(=O)c2cccc3ccccc23)c2ccccc21 | 12.7% (inactive) | – |
